Bioassay records: PubChem, National Center for Advancing Translational Sciences (NCATS)
Rhodamine fluor – rhodamine region autofluorescence; Rhodamine-region fluorescence, 547/598 nm, Tris buffer; active compounds read high; max dye-equivalent concentration, M; actives 0.05% (n = 59,000); AID 594; in the data active means max dye-equivalent concentration above about 11 nM; inconclusive means between about 1.1 nM and that limit
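Intrinsic compound fluorescence, ex 547 / em 598 nm, CCD imager. Tris 100 mM pH 8.0; 15 min RT. Output = rhodamine dye-equivalent concentration at each compound concentration.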
Resorufin fluor – resorufin region autofluorescence. actives 0.04% (n = 59,000). max dye-equivalent concentration, M. Compound fluorescence, resorufin region 547/598 nm, buffer; active compounds read high. AID 588
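Compounds in 100 mM Tris, pH 8.0, incubated 15 min at room temperature, then fluorescence read at 547 nm excitation/598 nm emission. Signal converted to dye-equivalent concentration via an on-plate six-point resorufin standard curve, per compound concentration.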
Texas Red fluor – compounds fluorescent in Texas Red spectral region; max dye-equivalent concentration, M; actives 0.06% (n = 59,000); AID 587; Compound fluorescence, Texas Red channel, 547/618 nm; active compounds read high; in the data active means max dye-equivalent concentration above about 10 nM; inconclusive means between about 1.1 nM and that limit
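Spectral interference profiling: each compound concentration's relative fluorescence, read with a 547 nm excitation and 618 nm emission filter pair, was normalized to a per-plate Texas Red standard curve.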
A647 fluor – A647 region autofluorescence. Compound fluorescence, A647 channel (570/671 nm), Tris buffer. max dye-equivalent concentration, M. 59,000 tested, under 10 active;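 further: values scaled relative to a standard on each plate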
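Buffer was dispensed, compounds and Alexa 647 standards were pin-transferred, and plates sat 15 min at room temperature. Intensity at 570/671 nm was then converted to dye-equivalent concentration using the plate's A647 standard curve.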
A488 autofl – compound fluoresces in the A488 spectral region; actives 0.1% (n = 59,000); max dye equivalency, M; compound autofluorescence, A488 spectral region, dye equivalency; Compound Type: qHTS ECL - MLSMR
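Readout is A488 dye-equivalent concentration, calibrated by a per-plate six-point Alexa 488 series. Compounds in 100 mM Tris buffer pH 8.0 were incubated 15 min at room temperature. Plates were imaged using 480 nm excitation/540 nm emission filters.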
Fluorescein autfl – compound autofluorescence in fluorescein spectral region | Compound autofluorescence, 480/540 nm, fluorescein-equivalent; active compounds read high | max fluorescein-equivalent concentration, M | actives 0.91% (n = 59,000) | AID 593; in the data active means max fluorescein-equivalent concentration above about 10 nM; inconclusive means between about 1.1 nM and that limit
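Fluorescein stocks ranging 3 mM down to 300 nM, plus DMSO blanks, were pinned alongside compounds to build a per-plate standard curve. Buffer: 100 mM Tris, pH 8.0. Incubation 15 min, room temperature; filters 480/540 nm.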
An asterisk follows results filed as active. The list is not random: actives were taken first. Their share in the collection is about 0.95%. Unless noted, how the calls were made is not given here.

Results for C=CCn1c(/N=C/c2ccc(N(C)C)cc2)nc2ccccc21 ?
Rhodamine fluor: inactive; Resorufin fluor: inactive; Texas Red fluor: inactive; A647 fluor: 1e-09; A488 autofl: inactive; Fluorescein autfl: 2.1e-08M*

Results for N[C@@H](Cc1c[nH]c2ccccc12)C(=O)NCC(=O)O ?
Rhodamine fluor: inactive; Resorufin fluor: inactive; Texas Red fluor: inactive; A647 fluor: 3.8e-09; A488 autofl: inactive; Fluorescein autfl: inactive

What do the screens show for `CCN1C(=O)c2cccc3c(S(=O)(=O)Nc4ncccc4C)ccc1c23`?
Rhodamine fluor: inactive; Resorufin fluor: inactive; Texas Red fluor: inactive; A647 fluor: 2.5e-08; A488 autofl: inactive; Fluorescein autfl: inconclusive

Results for O=[N+]([O-])c1ccc(CSc2ncnc3c2ncn3[C@@H]2O[C@@H](CO)[C@@H](O)[C@H]2O)cc1 ?
Rhodamine fluor: inactive; Resorufin fluor: inactive; Texas Red fluor: inactive; A647 fluor: 1e-09; A488 autofl: inactive; Fluorescein autfl: inconclusive

What do the screens show for `COc1ccccc1CN1CCC2(CC1)CCN(C(=O)c1ccncc1)CC2`?
Rhodamine fluor: inactive; Resorufin fluor: inactive; Texas Red fluor: inactive; A647 fluor: 2.3e-09; A488 autofl: inactive; Fluorescein autfl: 1.1e-08M*

What do the screens show for `CCN1C(=S)SC(=O)C1=C1C=C(C)N(Cc2ccco2)C(C)=C1`?
Rhodamine fluor: inactive; Resorufin fluor: inactive; Texas Red fluor: inconclusive; A647 fluor: 4.7e-09; A488 autofl: inactive; Fluorescein autfl: inconclusive

What do the screens show for `O=C1c2cccnc2C(=O)N1Cc1ccc(F)cc1`?
Rhodamine fluor: inactive; Resorufin fluor: inactive; Texas Red fluor: inactive; A647 fluor: 1e-09; A488 autofl: inconclusive; Fluorescein autfl: 8.2e-08M*

What do the screens show for `COc1cc(/C=C/C2=NC(=O)C(C)(C)O2)ccc1O`?
Rhodamine fluor: inactive; Resorufin fluor: inactive; Texas Red fluor: inactive; A647 fluor: 1e-09; A488 autofl: inactive; Fluorescein autfl: 3e-08M*

How did CCOC(=O)c1ccc(N2C(=O)C3C(C2=O)C(C(=O)c2ccc(Cl)cc2)N2CCCC32)cc1 (stereo not drawn) do in these assays?
Rhodamine fluor: inactive; Resorufin fluor: inactive; Texas Red fluor: inactive; A647 fluor: 5.7e-09; A488 autofl: inconclusive; Fluorescein autfl: 5.6e-08M*

Results for O=C1CCCc2c1cc(C(=O)Nc1ccc(Cl)cn1)c(=O)n2-c1ccccc1 ?
Rhodamine fluor: inactive; Resorufin fluor: inactive; Texas Red fluor: inactive; A647 fluor: 9.4e-09; A488 autofl: inactive; Fluorescein autfl: inactive

Results for C[N@@+]1(CC[N@@+]2(C)CCC[C@H]2c2cccnc2)CCC[C@@H]1c1cccnc1 ?
Rhodamine fluor: inactive; Resorufin fluor: inactive; Texas Red fluor: inactive; A647 fluor: 2.5e-09; A488 autofl: inactive; Fluorescein autfl: inactive

What do the screens show for `Cc1ccc(NC(=O)COC(=O)CCc2c[nH]c(=O)[nH]2)cc1`?
Rhodamine fluor: inactive; Resorufin fluor: inactive; Texas Red fluor: inactive; A647 fluor: 1.3e-08; A488 autofl: inactive; Fluorescein autfl: inconclusive

Results for Cc1ccccc1-n1c(=O)cc(N2CCC3(CC2)OCCO3)[nH]c1=O ?
Rhodamine fluor: inactive; Resorufin fluor: inactive; Texas Red fluor: inactive; A647 fluor: 2.1e-09; A488 autofl: inactive; Fluorescein autfl: inactive

What do the screens show for `COc1cc(C2C3CN(C)CC=C3C(C#N)=C(N)C2(C#N)C#N)ccc1OC(C)C` (stereo not drawn)?
Rhodamine fluor: inactive; Resorufin fluor: inactive; Texas Red fluor: inactive; A647 fluor: 8.6e-09; A488 autofl: inconclusive; Fluorescein autfl: 3.6e-08M*

Results for O=C1CCN2C=Nc3cccc4ccc1c2c34 ?
Rhodamine fluor: inactive; Resorufin fluor: inactive; Texas Red fluor: inactive; A647 fluor: 5.7e-09; A488 autofl: 1.5e-07M*; Fluorescein autfl: 2.8e-06M*

What do the screens show for `C=CCn1c(=S)[nH]c2nc3c(cc2c1=O)CCCC3`?
Rhodamine fluor: inactive; Resorufin fluor: inactive; Texas Red fluor: inactive; A647 fluor: 2e-09; A488 autofl: inactive; Fluorescein autfl: inactive

Results for CCN1CCc2c(sc3c2c(NCc2ccco2)nc2nnnn23)C1 ?
Rhodamine fluor: inactive; Resorufin fluor: inactive; Texas Red fluor: inactive; A647 fluor: 1e-09; A488 autofl: inactive; Fluorescein autfl: 1.3e-08M*

How did Cc1nnc(SCC2=C(C(=O)O)N3C(=O)[C@@H](NC(=O)Cn4cnnn4)[C@@H]3SC2)s1 do in these assays?
Rhodamine fluor: inactive; Resorufin fluor: inactive; Texas Red fluor: inactive; A647 fluor: 4.7e-09; A488 autofl: inactive; Fluorescein autfl: inconclusive

What do the screens show for `COc1ccc2nc(N3CCCC3)c(C#N)cc2c1`?
Rhodamine fluor: inactive; Resorufin fluor: inactive; Texas Red fluor: inactive; A647 fluor: 1e-09; A488 autofl: inconclusive; Fluorescein autfl: 7.2e-08M*

What do the screens show for `Nc1nc(N)nc(CCCCc2nc(N)nc(N)n2)n1`?
Rhodamine fluor: inactive; Resorufin fluor: inactive; Texas Red fluor: inconclusive; A647 fluor: 1e-09; A488 autofl: inactive; Fluorescein autfl: inactive

What do the screens show for `C=C1CC[C@H]2C(C)(C)[C@H](O)CC[C@]2(C)[C@@H]1COc1ccc2ccc(=O)oc2c1`?
Rhodamine fluor: inactive; Resorufin fluor: inactive; Texas Red fluor: inactive; A647 fluor: 2.6e-09; A488 autofl: inactive; Fluorescein autfl: inactive

Results for Cc1nnc2sc(-c3ccc(NC(=O)c4ccc(-c5ccc(Cl)cc5Cl)o4)cc3)nn12 ?
Rhodamine fluor: inconclusive; Resorufin fluor: inconclusive; Texas Red fluor: inconclusive; A647 fluor: 2.8e-08; A488 autofl: inactive; Fluorescein autfl: 1.2e-08M*

What do the screens show for `O=C1C(Cl)=C(Nc2ccc(S(=O)(=O)Nc3ccccn3)cc2)C(=O)c2ccccc21`?
Rhodamine fluor: inactive; Resorufin fluor: inactive; Texas Red fluor: inactive; A647 fluor: 2.9e-08; A488 autofl: inactive; Fluorescein autfl: inactive

How did O=C1c2ccccc2-c2onc3ccc(NCc4ccco4)c1c23 do in these assays?
Rhodamine fluor: 2e-08M*; Resorufin fluor: 1.7e-08M*; Texas Red fluor: 1.8e-08M*; A647 fluor: 1.1e-08; A488 autofl: 5.4e-08M*; Fluorescein autfl: 1.2e-06M*

How did N#CC(c1nc2ccccc2nc1N1CCCC1)S(=O)(=O)c1cccs1 (stereo not drawn) do in these assays?
Rhodamine fluor: inactive; Resorufin fluor: inactive; Texas Red fluor: inactive; A647 fluor: 2.8e-08; A488 autofl: inactive; Fluorescein autfl: 1.7e-08M*
